Results reported in PubChem BioAssay AID624169 (The Scripps Research Institute Molecular Screening Center, 2012).
Screen size: about 360,000 compounds; about 2,400 (0.67%) were called active.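 The calls were made as follows: active = activation above a run cutoff, the mean activation of all tested compounds plus 3 SD (cut at about 14% in these data); inactive = the rest.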 The list comes from a sample in which actives are over-represented; it also holds similar structures and randomly drawn compounds.

target: 5-hydroxytryptamine receptor 2A (Mus musculus) (UniProt P35363); assay: activation of mouse 5-HT2A receptor – cell-based, luminescence, primary screen (AID 624169); conditions: CHO-K1 mHTR2A beta-arrestin complementation, at 7.6 µM, stronger effect = higher value, percent of 30 µM serotonin response;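 also: 0% = plate median of compound wells and 100% = 30 µM serotonin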
Sequence (P35363 whole entry, looked up): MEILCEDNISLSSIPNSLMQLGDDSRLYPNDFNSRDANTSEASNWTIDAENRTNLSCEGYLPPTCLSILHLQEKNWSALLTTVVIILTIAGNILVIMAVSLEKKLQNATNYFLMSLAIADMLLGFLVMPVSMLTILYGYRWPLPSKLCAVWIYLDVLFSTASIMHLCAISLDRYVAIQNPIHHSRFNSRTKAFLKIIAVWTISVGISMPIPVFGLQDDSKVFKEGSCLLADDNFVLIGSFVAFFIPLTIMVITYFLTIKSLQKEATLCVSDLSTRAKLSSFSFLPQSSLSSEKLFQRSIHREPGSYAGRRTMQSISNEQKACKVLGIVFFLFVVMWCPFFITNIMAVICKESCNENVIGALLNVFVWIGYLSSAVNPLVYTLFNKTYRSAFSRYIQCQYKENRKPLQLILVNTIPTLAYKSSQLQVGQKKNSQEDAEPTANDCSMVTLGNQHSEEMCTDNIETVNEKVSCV

activation, inactive:
CCOC(=O)c1ccc(NC(=O)CS(=O)(=O)c2cn(CC)c3ccccc23)cc1 -0.07%, CC1C(C)N(C(=O)CCl)c2ccccc2N1C(=O)CCl (stereo unspecified) -1.04%, C[C@@H]1CN([C@@H](C)CO)C(=O)c2cc(Br)cnc2O[C@H]1CN(C)Cc1ccc(-c2ccccc2)cc1 -1.74%, Cc1ccc(CC2(C)C(=O)Nc3ccc(OC(F)(F)F)cc32)cc1 (stereo unspecified) -3.94%, O=C(CCCN1C(=O)c2cccc3cccc(c23)C1=O)N1CCN(Cc2ccc3c(c2)OCO3)CC1 -3.63%, O=C(CN1C(=O)NC2(CCCCCC2)C1=O)Nc1ccc([N+](=O)[O-])cc1 -2.54%, CN1CCC(=O)N([C@H](CO)Cc2ccccc2)CC1 -5.13%, CCOCCOC(=O)C1=C(C)N(C)C(=O)NC1c1ccccc1F (stereo unspecified) 1.37%, Cc1ccc(C(=O)N/C(=C/c2cccs2)C(=O)NCC2CCCO2)cc1 (stereo unspecified) 6.31%, CN1CCN(C(=O)/C(=C\c2cccs2)NC(=O)c2cccs2)CC1 -0.61%, O=C(Nc1nnc([C@H]2C[C@H](O)[C@@H](CO)O2)s1)c1cccc(Cl)c1 5.77%, CCOc1ccc(/C=C/C(=O)OCC(=O)c2ccccc2OC)cc1OC -3.76%, C/C(=N/NC(=O)c1ccc(Br)o1)c1ccc(C)o1 0.28%, CCc1ccc2nc(Nc3ncc(C(C)=O)c(C)n3)nc(C)c2c1 -1.39%, CCOC(=O)N1CCC(Nc2c(NCCCN3CCN(c4ccc(OC)cc4)CC3)c(=O)c2=O)CC1 4.04%, O=C(CSc1nncs1)NC1CCCc2ccccc21 (stereo unspecified) -0.06%, CC(=O)OCCOCn1cnn2c(=O)c(Br)c(C)nc12 1.26%, CCOC(=O)c1cc(-c2sc(NC(=O)c3ccccc3)nc2C)n(Cc2ccccc2)n1 -1.51%, CC(=O)C1=C(O)C(=O)N(c2ccc(S(N)(=O)=O)cc2)C1c1ccccc1F (stereo unspecified) 3.54%, O=C1CCCC(O)=C1C=NCCc1ccccc1 2.15%, CC(C)(C)SCCSC1=CC(=O)CC(c2ccccc2)C1 (stereo unspecified) -1.98%

activation, active:
Nc1cc(C(=O)N2CCN(c3ccccc3Cl)CC2)ccc1N1CC2CC(C1)c1cccc(=O)n1C2 (stereo unspecified) 17.7%, COCCN(Cc1cc2cc3c(cc2nc1Cl)OCO3)C(=O)c1cccc(C)c1 16.6%, Cc1[nH]c2ccccc2c1CCN(Cc1cccs1)C(=S)NC(C)(C)C 24.1%, O=C(NCc1ccco1)c1cccn2c(=O)c3c4c(sc3nc12)CCCC4 19.5%, C=C1C(=O)OC2C1CCC(C)=CCCC1(C)OC21 (stereo unspecified) 17.6%
